Our source for the relative growth values is the supplement of paper PMC12067926.

For one assay, the system named is Oryzobacter 1 (Oryzobacter terrae). As to the kind of experiment: relative growth (AUC of 72 h growth curve relative to DMSO control, dAUC) (ratio); higher = more growth (less inhibition), active = hit call of the paper. As to conditions: 20 µM;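 active = growth AUC significantly below the DMSO wells by Dunnett test; inactive = the rest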. Put shortly: (§1)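 For relative growth (dAUC), the spline-integrated area under the growth curve was divided by the mean of the DMSO controls. Results were averaged over three biological replicates. Each replicate used a 1:100 dilution, into 96-well plates holding each chemical at 20 µM (1% DMSO), of isolates from Icelandic stream sediments and Silwood Park soil or whole sediment communities that had been grown to carrying capacity in Luria–Bertani medium. Plates were shaken briefly before each hourly A600 reading over 72 h.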
On to `Nc1c([N+](=O)[O-])ccc(Oc2ccccc2)c1Cl`, for which the relative growth was 1.05 (inactive).

For the molecule `COCC(=O)N(c1c(C)cccc1C)[C@H](C)C(=O)OC`, the relative growth was 0.955 (inactive).

In the case of `O=C(Nc1ccc(F)cc1F)c1cccnc1Oc1cccc(C(F)(F)F)c1`, the relative growth is 1.03 (inactive).

With `N#Cc1sc2c(=O)c3ccccc3c(=O)c=2sc1C#N`, the relative growth was 0.898 (inactive).

In the case of `CC(C)OC(=O)Nc1cccc(Cl)c1`, the relative growth is 0.999 (inactive).

`N#C/N=C1\SCCN1Cc1ccc(Cl)nc1`: the relative growth was 1.02 (inactive).

As for `CC(Oc1ccc(Oc2ncc(C(F)(F)F)cc2Cl)cc1)C(=O)O` (configuration not stated), the relative growth was 1.13 (inactive).

For `Oc1ccccc1-c1ccccc1`, the relative growth is 1.12 (inactive).

As for `C#CCOc1ccc(CCNC(=O)C(OCC#C)c2ccc(Cl)cc2)cc1OC` (configuration not stated), the relative growth was 1.02 (inactive).

In the case of `O=[N+]([O-])c1cc(C(F)(F)F)c(Cl)c([N+](=O)[O-])c1Nc1ncc(C(F)(F)F)cc1Cl`, the relative growth was 0.00855 (active).

For `CC(C)CC(C)c1sccc1NC(=O)c1cn(C)nc1C(F)(F)F` (configuration not stated), the relative growth amounted to 1.2.

For `O=C1C=C(N(Cc2ccc(Cl)nc2)CC(F)F)CO1`, the relative growth was 1.11 (inactive).

Regarding `O=C(Nc1ccccc1-c1ccc(Cl)cc1)c1cccnc1Cl`, the relative growth is 0.99 (inactive).

With `CC(C)N1C(=O)c2ccccc2NS1(=O)=O`, the relative growth is 1.02 (inactive).

As for `CCC(=O)Nc1ccc(Cl)c(Cl)c1`, the relative growth is 1.02 (inactive).

Turning to `ClC1C(Cl)C(Cl)C(Cl)C(Cl)C1Cl` (configuration not stated), the relative growth was 1.13 (inactive).

As to `CN/C(=N\[N+](=O)[O-])NCc1cnc(Cl)s1`, the relative growth was 1.05 (inactive).

`CCc1cnc(C2=NC(C)(C(C)C)C(=O)N2)c(C(=O)O)c1` (configuration not stated): the relative growth was 0.96 (inactive).

For `N#Cc1c(Cl)c(Cl)c(Cl)c(C#N)c1Cl`, the relative growth is 0.632 (active).

As to `O=C(NCCc1ncc(C(F)(F)F)cc1Cl)c1ccccc1C(F)(F)F`, the relative growth is 1.11 (inactive).

Turning to `CCc1cc(C)cc(CC)c1-c1c(OC(=O)C(C)(C)C)n2n(c1=O)CCOCC2`, the relative growth was 1.01 (inactive).

For `CC1(C)CON(Cc2ccccc2Cl)C1=O`, the relative growth is 1.13 (inactive).

In the case of `CCOCn1c(-c2ccc(Cl)cc2)c(C#N)c(Br)c1C(F)(F)F`, the relative growth was 1 (inactive).

`COc1cc(C)c(C(=O)c2c(OC)ccc(Br)c2C)c(OC)c1OC`: the relative growth is 1.07 (inactive).

On to `CCOc1ccc(C(C)(C)COCc2cccc(Oc3ccccc3)c2)cc1`, for which the relative growth is 1.05 (inactive).

As for `CCCCCCCCCCCCNC(=N)N`, the relative growth is 0.00315 (active).

Take `CN/C(=N/CC1CCOC1)N[N+](=O)[O-]` (configuration not stated): the relative growth was 0.957 (inactive).

`CC1COC(Cn2cncn2)(c2ccc(Oc3ccc(Cl)cc3)cc2Cl)O1` (configuration not stated): the relative growth was 1.16 (inactive).

For the molecule `CNC(=O)ON=C(C)SC`, the relative growth is 0.947 (inactive).

As to `CC(C)(C)c1ccc(CSc2cnn(C(C)(C)C)c(=O)c2Cl)cc1`, the relative growth is 1.04 (inactive).

Consider `Cc1nnc(-c2ccccc2)c(=O)n1N`, for which the relative growth was 1.12 (inactive).

For `CCC(C)(C)C(=O)OC1=C(c2ccc(Cl)cc2Cl)C(=O)OC12CCCCC2`, the relative growth is 1.03 (inactive).

Turning to `O=C(O)COc1ccc(Cl)cc1Cl`, the relative growth is 0.964 (inactive).

As to `CC(C)N(C)S(=O)(=O)NC(=O)c1cc(-n2c(=O)cc(C(F)(F)F)n(C)c2=O)c(F)cc1Cl`, the relative growth was 1.02 (inactive).

As for `COc1ncc(F)c2nc(S(=O)(=O)Nc3c(F)cccc3F)nn12`, the relative growth is 1 (inactive).

Regarding `CCCCC(C#N)(Cn1cncn1)c1ccc(Cl)cc1` (configuration not stated), the relative growth was 1.12 (inactive).

A further assay deals with Paenibacillus 1 (Paenibacillus castaneae). The assay is described as above. As to conditions: 20 µM. A digest of the protocol:
as §1
Consider `Nc1c([N+](=O)[O-])ccc(Oc2ccccc2)c1Cl`, for which the relative growth is 0.843 (inactive).

As to `COCC(=O)N(c1c(C)cccc1C)[C@H](C)C(=O)OC`, the relative growth was 1.05 (inactive).

Consider `O=C(Nc1ccc(F)cc1F)c1cccnc1Oc1cccc(C(F)(F)F)c1`, for which the relative growth is 0.937 (inactive).

`N#Cc1sc2c(=O)c3ccccc3c(=O)c=2sc1C#N`: the relative growth is 0.928 (inactive).

For the molecule `CC(C)OC(=O)Nc1cccc(Cl)c1`, the relative growth was 1.12 (inactive).

With `N#C/N=C1\SCCN1Cc1ccc(Cl)nc1`, the relative growth was 1.05 (inactive).

Take `CC(Oc1ccc(Oc2ncc(C(F)(F)F)cc2Cl)cc1)C(=O)O` (configuration not stated): the relative growth is 0.966 (inactive).

For the molecule `Oc1ccccc1-c1ccccc1`, the relative growth was 0.888 (inactive).

Consider `C#CCOc1ccc(CCNC(=O)C(OCC#C)c2ccc(Cl)cc2)cc1OC` (configuration not stated), for which the relative growth is 0.851 (inactive).

Take `O=[N+]([O-])c1cc(C(F)(F)F)c(Cl)c([N+](=O)[O-])c1Nc1ncc(C(F)(F)F)cc1Cl`: the relative growth was 0.00404 (active).

As to `CC(C)CC(C)c1sccc1NC(=O)c1cn(C)nc1C(F)(F)F` (configuration not stated), the relative growth is 0.906 (inactive).

In the case of `O=C1C=C(N(Cc2ccc(Cl)nc2)CC(F)F)CO1`, the relative growth was 0.899 (inactive).

As for `O=C(Nc1ccccc1-c1ccc(Cl)cc1)c1cccnc1Cl`, the relative growth is 1.02 (inactive).

`CC(C)N1C(=O)c2ccccc2NS1(=O)=O`: the relative growth was 0.96 (inactive).

Turning to `CCC(=O)Nc1ccc(Cl)c(Cl)c1`, the relative growth was 0.968 (inactive).

As to `ClC1C(Cl)C(Cl)C(Cl)C(Cl)C1Cl` (configuration not stated), the relative growth was 0.961 (inactive).

On to `CN/C(=N\[N+](=O)[O-])NCc1cnc(Cl)s1`, for which the relative growth was 0.961 (inactive).

In the case of `CCc1cnc(C2=NC(C)(C(C)C)C(=O)N2)c(C(=O)O)c1` (configuration not stated), the relative growth is 1.02 (inactive).

Regarding `N#Cc1c(Cl)c(Cl)c(Cl)c(C#N)c1Cl`, the relative growth was 0.0717 (active).

For `O=C(NCCc1ncc(C(F)(F)F)cc1Cl)c1ccccc1C(F)(F)F`, the relative growth was 0.935 (inactive).

Consider `CCc1cc(C)cc(CC)c1-c1c(OC(=O)C(C)(C)C)n2n(c1=O)CCOCC2`, for which the relative growth was 0.956 (inactive).

In the case of `CC1(C)CON(Cc2ccccc2Cl)C1=O`, the relative growth is 0.973 (inactive).

Take `CCOCn1c(-c2ccc(Cl)cc2)c(C#N)c(Br)c1C(F)(F)F`: the relative growth was 0.978 (inactive).

On to `COc1cc(C)c(C(=O)c2c(OC)ccc(Br)c2C)c(OC)c1OC`, for which the relative growth is 0.965 (inactive).

As for `CCOc1ccc(C(C)(C)COCc2cccc(Oc3ccccc3)c2)cc1`, the relative growth is 0.942 (inactive).

Take `CCCCCCCCCCCCNC(=N)N`: the relative growth is 0.893 (inactive).

With `CN/C(=N/CC1CCOC1)N[N+](=O)[O-]` (configuration not stated), the relative growth is 1.01 (inactive).

For the molecule `CC1COC(Cn2cncn2)(c2ccc(Oc3ccc(Cl)cc3)cc2Cl)O1` (configuration not stated), the relative growth was 0.872 (inactive).

In the case of `CNC(=O)ON=C(C)SC`, the relative growth was 1.07 (inactive).

Consider `CC(C)(C)c1ccc(CSc2cnn(C(C)(C)C)c(=O)c2Cl)cc1`, for which the relative growth was 0.971 (inactive).

As for `Cc1nnc(-c2ccccc2)c(=O)n1N`, the relative growth was 0.905 (inactive).

Regarding `CCC(C)(C)C(=O)OC1=C(c2ccc(Cl)cc2Cl)C(=O)OC12CCCCC2`, the relative growth was 0.964 (inactive).

As for `O=C(O)COc1ccc(Cl)cc1Cl`, the relative growth was 1.01 (inactive).

Turning to `CC(C)N(C)S(=O)(=O)NC(=O)c1cc(-n2c(=O)cc(C(F)(F)F)n(C)c2=O)c(F)cc1Cl`, the relative growth was 0.99 (inactive).

In the case of `COc1ncc(F)c2nc(S(=O)(=O)Nc3c(F)cccc3F)nn12`, the relative growth is 1.06 (inactive).

Regarding `CCCCC(C#N)(Cn1cncn1)c1ccc(Cl)cc1` (configuration not stated), the relative growth is 0.97 (inactive).
